This is an account of results in PubChem BioAssay AID540341 (National Center for Advancing Translational Sciences (NCATS), 2011).

Records with an inconclusive call do not appear. Active and inactive are the calls of the source. Calls follow the shape of the dose curve; as a rule, active = well fitted curve in the direction sought with a large enough effect; inconclusive = small, poorly fitted or top-dose-only effect, or another doubt; inactive = no such curve, though single readings can be large or run the other way.

Chain of Lysosomal acid glucosylceramidase (Homo sapiens) (P04062 whole entry, looked up): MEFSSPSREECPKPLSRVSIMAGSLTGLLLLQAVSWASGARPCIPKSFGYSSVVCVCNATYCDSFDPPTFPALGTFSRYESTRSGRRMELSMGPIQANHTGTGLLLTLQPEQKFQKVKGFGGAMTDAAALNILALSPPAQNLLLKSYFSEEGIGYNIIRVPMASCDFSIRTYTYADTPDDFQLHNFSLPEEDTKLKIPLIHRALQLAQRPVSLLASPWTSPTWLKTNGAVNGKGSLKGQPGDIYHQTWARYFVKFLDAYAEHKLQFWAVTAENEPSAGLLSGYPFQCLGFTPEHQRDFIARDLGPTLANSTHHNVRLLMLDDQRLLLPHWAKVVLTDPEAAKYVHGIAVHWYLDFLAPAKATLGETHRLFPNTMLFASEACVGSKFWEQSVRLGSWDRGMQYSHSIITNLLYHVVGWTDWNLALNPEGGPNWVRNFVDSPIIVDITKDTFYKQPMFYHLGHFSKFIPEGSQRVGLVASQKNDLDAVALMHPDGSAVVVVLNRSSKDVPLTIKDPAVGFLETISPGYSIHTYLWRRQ

The target of this assay is Lysosomal acid glucosylceramidase (Homo sapiens) (UniProt P04062). In words: Activators of Human alpha-Glucosidase as a Potential Chaperone Treatment of Pompe Disease: Glucocerebrosidase Counter Screen. Particulars: Purified GBA enzyme, 4MU-beta-glucoside fluorescence, 40 min; series mostly up to 57.1 µM. An excerpt:
Alpha-glucosidase is responsible for hydrolysis of terminal, non-reducing 1,4-linked alpha-D-glucose residues with release of alpha-D-glucose. It is a lysosomal hydrolase that is required for the degradation of a small percentage (1-3%) of cellular glycogen in human. Deficiency of this enzyme results in glycogen-storage disease type II (GSDII), also referred to as Pompe disease, an autosomal recessive disorder. Structurally normal glycogen is accumulated in lysosomes and cytoplasm in affected patients, primarily in muscle tissues. Excessive glycogen storage within lysosomes may interrupt normal functioning of other organelles and leads to cellular injury. In turn, this leads to enlargement and dysfunction of the entire organ involved (eg, cardiomyopathy and muscle weakness). It has reported that the improper folding and trafficking of alpha-glucosidase resulting from the genetic mutations may account for a significant number of Pompe patients. […] We optimized this alpha-glucosidase assay in 1536-well plate format for identifying the novel small molecule inhibitors with the structures other than the sugar analogs in order to develop the new pharmacological chaperones. NIH Chemical Genomics Center [NCGC] NIH Molecular Libraries Probe Production Centers Network [MLPCN] MLPCN Grant: MH086442-01 Assay Submitter (PI): Wei Zheng
This is a fluorogenic enzyme assay with 4-methylumbelliferyl-beta-D-glucopyranoside as the substrate and purified wildtype glucocerebrosidase as the enzyme preparation. Upon the hydrolysis of this fluorogenic substrate, the resulting product, […] which can be detected by a standard fluorescence plate reader. Data were normalized to the controls for basal activity (without enzyme) and 100% activity (with enzyme). The AC50 values were determined from concentration-response data modeled with the standard Hill equation. Assay buffer: 50 mM citric acid (titrated with potassium phosphate to pH 5.0), 100 mM potassium chloride, 10 mM sodium chloride, 1 mM magnesium chloride, 0.01% Tween-20. 1536-well assay protocol: (1) Add 2 ul/well of glucocerebrosidase enzyme solution (5 nM final) (2) Add 23 nL compounds in DMSO solution. The final titration was 0.5 nM to 58 uM. (3) Add 2 ul of substrate (1 mM final) (4) Incubate at 37C for 40 min. (5) Add 2 ul stop solution (1M NaOH and 1M Glycine mixture, pH 10) (6) Detect the assay plate in a ViewLux plate reader (PerkinElmer) with Ex=365 nm and Em=440nm. Keywords: Glucocerebrosidase, beta-glucosidase, Gaucher Disease, pharmacological chaperone, chaperone therapy, high throughput screening, glucocerebrosidase inhibitor, MLSMR, MLSCN, NIH Roadmap, qHTS and NCGC
For orientation: The purpose of a counterscreen is to sort out artefacts and off-target activity.
Consider `CCCN1CNc2c(c(=O)[nH]c(=S)n2CCc2cc(Cl)ccc2Cl)C1`, for which the compound was classed as inactive.
For `CCCN1CNc2c(c(=O)[nH]c(=O)n2CCc2ccc(OC)c(OC)c2)C1`, the call was inactive.
With `COc1ccc(CCn2c3c(c(=O)[nH]c2=S)CN(C)CN3)cc1OC` the entry was “inactive”; with `CCCN1CNc2c(c(=O)[nH]c(=S)n2CCc2cc(Cl)cc(Cl)c2)C1`, “inactive”; with `CCCN1CNc2c(c(=O)[nH]c(=S)n2CCc2ccc(C)c(C)c2)C1`, “inactive”.
The entry for `COc1ccc(CCc2c[nH]c(=O)c3cncnc23)cc1OC` is “inactive”; for `CCCN1CNc2c(c(=O)[nH]c(=S)n2CCc2c(C)cccc2C)C1` it is “inactive”.
With `CCCN1CNc2c(c(=O)[nH]c(=S)n2CCc2cccc(C)c2C)C1` the entry was “inactive”; with `CCCN1CNc2c(c(=O)[nH]c(=S)n2CCc2ccc(C)cc2C)C1`, “inactive”; with `CCCN1CNc2c(c(=O)[nH]c(=S)n2CCc2cc(C)ccc2C)C1`, “inactive”.
Regarding `OCCNc1nc(-c2cccs2)nc2ccccc12`, the compound was classed as inactive.
As for `COc1ccc(CCn2c3c(c(=O)[nH]c2=S)CN(C(C)C)CN3)cc1OC`, the call was inactive.
With `CCCN1CNc2c(c(=O)[nH]c(=S)n2CCc2ccc3c(c2)OCCO3)C1`, the call was inactive.
The entry for `O=S(=O)(c1ccc(Cl)cc1)N1CCN(c2nc(-c3cccs3)nc3ccccc23)CC1` is “inactive”; for `CCCN1CNc2c(c(=O)[nH]c(=S)n2CCc2ccsc2)C1` it is “inactive”; for `COc1ccc(CCn2c(=S)[nH]c(=O)c3c(C)cc(C)nc32)cc1OC` it is “inactive”.
The entry for `CCCN1CNc2c(c(=O)[nH]c(=S)n2Cc2ccc(OC)c(OC)c2)C1` is “inactive”; for `COc1ccc(CCn2c(=S)[nH]c(=O)c3[nH]cnc32)cc1OC` it is “inactive”.
The entry for `COc1ccc(C#Cc2c[nH]c(=O)c3cncnc23)cc1OC` is “inactive”; for `COc1ccc(CCn2c3c(c(=O)[nH]c2=S)CN(c2ccccc2)CN3)cc1OC` it is “inactive”.
On to `O=S(=O)(c1ccc(Cl)cc1)N1CCN(c2nc(Nc3cc(Cl)ccc3O)nc3ccccc23)CC1`, for which the compound was classed as inactive.
With `CCCN1CNc2c(c(=O)[nH]c(=S)n2CCC(C)(C)C)C1` the entry was “inactive”; with `CCCN1CNc2c(c(=O)[nH]c(=S)n2CCc2cccc(Cl)c2Cl)C1`, “inactive”; with `c1csc(-c2nc(NCC3CCCO3)c3ccccc3n2)c1` (stereo unspecified), “inactive”.
`COc1ccc(CCn2c(=S)[nH]c(=O)c3nccnc32)cc1OC`: the compound was classed as inactive.
The entry for `COc1ccc(C#Cc2cnc(Cl)c3cncnc23)cc1OC` is “inactive”.
